This note sets out measurements from PubChem BioAssay (EPA / NIEHS).

Assay [1] is described as follows: ATG_PXRE_CIS: Attagene CIS-FACTORIAL HepG2 Assay for human Pregnane X Receptor Element (PXRE) (AID 2282957). To be noted: HepG2 Attagene CIS-FACTORIAL PXRE reporter, mRNA; actives raise or lower the signal. In outline: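 Using HepG2 transfected with multiple reporter transcription units, endogenous factor-driven transcription was scored as reporter mRNA after 24 h exposure.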

A short description of assay [2]: ATG_RORE_CIS: Attagene CIS-FACTORIAL HepG2 Assay for human RAR-related Orphan Receptor Element (RORE) (AID 2282959). To be noted: HepG2 Attagene cis-factorial RORE reporter, mRNA; actives raise or lower the signal. In outline:
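Endogenous factor activity at a cis response element is read as reporter transcript levels in HepG2 cells, 24 h post-dose. Transcripts are quantified by RT-PCR with capillary electrophoresis, and data fitted in both directions against DMSO.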

Assay [3] can be described thus: ATG_Sox_CIS: Attagene CIS-FACTORIAL HepG2 Assay for human SRY-box transcription factor (SOX) (AID 2282960). The conditions noted are these: HepG2 Attagene cis-factorial SOX reporter, mRNA; actives raise or lower the signal. In outline:
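Measures mRNA induction of a SOX1-associated reporter in HepG2 after 24 h dosing. Fluorescently labelled RT-PCR fragments are separated by capillary electrophoresis, and gain or loss relative to DMSO control is fitted.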

A short description of assay [4]: ATG_SREBP_CIS: Attagene CIS-FACTORIAL HepG2 Assay for human Sterol Regulatory Element Binding (SREBP) (AID 2282962). To be noted: HepG2 Attagene cis-factorial SREBP reporter, mRNA; actives raise or lower the signal. In a few lines: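 Endogenous factor activity is measured in HepG2 through multiplexed reporter units under cis-element control. Following a 24 h incubation, reporter transcripts are reverse-transcribed, PCR-amplified and sized by capillary electrophoresis; activity is fitted in both directions relative to DMSO.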

Assay [5] addresses Signal transducer and activator of transcription 3 (Homo sapiens) (UniProt P40763). Put plainly: ATG_STAT3_CIS: Attagene CIS-FACTORIAL HepG2 Assay for human Signal Transducer and Activator of Transcription 3 (STAT3) (AID 2282963). To be noted: HepG2, Attagene cis-factorial STAT3 reporter transcription; actives raise or lower the signal. In outline:
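Readout is reporter transcript quantified by RT-PCR and capillary electrophoresis, with 6-FAM primer extension and HpaI digestion. Total RNA is taken 24 h after dosing transiently transfected HepG2 carrying cis-regulated reporter units. Bidirectional fit against DMSO.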

The nature of assay [6]: ATG_TA_CIS: Attagene CIS-FACTORIAL HepG2 Assay for human TA Basal Promoter (AID 2282964). The conditions noted are these: HepG2 Attagene CIS-factorial TA basal promoter reporter; actives raise or lower the signal. In a few lines: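 Cis-factorial format in HepG2: reporters report endogenous factors, not chimeric Gal4 fusions. After 24 h treatment, reporter transcripts were measured by RT-PCR-capillary electrophoresis fluorescence, analysed bidirectionally versus DMSO.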

A short description of assay [7]: ATG_TAL_CIS: Attagene CIS-FACTORIAL HepG2 Assay for human TAL Basal Promoter (AID 2282966).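 Also: background control endpoint measuring basal TAL promoter reporter mRNA not a specific factor.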 To be noted: HepG2 Attagene cis-factorial TAL promoter reporter; actives raise or lower the signal. In a few lines: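 After 24 hours of chemical exposure, transfected HepG2 cells yielded RNA that was converted to 6-FAM-labelled, HpaI-digested reporter fragments for capillary electrophoresis. Values derive from bidirectional fitting against DMSO controls.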

Assay [8] can be described thus: ATG_TGFb_CIS: Attagene CIS-FACTORIAL HepG2 Assay for human Transforming Growth Factor (TGF) (AID 2282967). The conditions noted are these: HepG2 Attagene CIS TGFb reporter, mRNA transcription; actives raise or lower the signal. In a few lines:
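Multiplexed cis-reporter HepG2 system, 24 h treatment; mRNA induction read by fluorescence after RT-PCR and CE; DMSO negative control, bidirectional curve fitting.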

Assay [9] is described as follows: ATG_VDRE_CIS: Attagene CIS-FACTORIAL HepG2 Assay for human Vitamin D Receptor Element (VDRE) (AID 2282968). To be noted: HepG2 VDRE cis-reporter transcription, actives raise or lower the signal. In outline:
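Readout is VDRE-driven reporter mRNA reflecting endogenous factor activity in human HepG2 cells, sampled 24 h post-dose. Quantification used labelled RT-PCR products separated by capillary electrophoresis; bidirectional analysis relative to DMSO.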

For assay [10], the target named is Steroid hormone receptor ERR1 (Homo sapiens) (UniProt P11474). Put plainly: ATG_ERRa_TRANS: Attagene TRANS-FACTORIAL HepG2 Assay for human Estrogen-Related Receptor alpha (ERRa) (AID 2282971; active = hit-call score of the fitted dose curve at least 0.9, where 1 is the maximum). The conditions noted are these: HepG2 Attagene TRANS reporter, ERRa transactivation. In outline:
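Reporter transcript induction was quantified by RT-PCR and capillary electrophoresis of FAM-labelled, HpaI-cut products after 24 h treatment of HepG2 cells carrying transiently transfected GAL4-UAS reporter units and an exogenous ERRa-Gal4 fusion; activity scored as increase over DMSO.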

Assay [11] concerns the target X-box-binding protein 1 (Homo sapiens) (UniProt P17861). Put plainly: ATG_Xbp1_CIS: Attagene CIS-FACTORIAL HepG2 Assay for human X-box Binding Protein 1 (XBP1) (AID 2282972). The conditions noted are these: HepG2 XBP1 cis-element reporter, Attagene multiplex; actives raise or lower the signal. In a few lines:
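Multiplexed cis-reporter readout in transfected HepG2 liver cells. Exposure lasted 24 hours. Activity in either direction was fitted against DMSO as negative control and baseline.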

Assay [12] can be described thus: ATG_M_19_TRANS: Attagene TRANS-FACTORIAL HepG2 Assay for M19 Transcription Factor (Internal Marker) (AID 2282974; active = hit-call score of the fitted dose curve at least 0.9, where 1 is the maximum). To be noted: HepG2 Attagene TRANS-FACTORIAL M19 internal marker reporter. In a few lines:
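Reporter mRNA induction was measured in transfected HepG2 cells 24 h after dosing. Endpoint fitted upward relative to DMSO and serves as a background control within the multiplexed TRANS panel.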

Assay [13] has as its target Estrogen-related receptor gamma (Homo sapiens) (UniProt P62508). Description: ATG_ERRg_TRANS: Attagene TRANS-FACTORIAL HepG2 Assay for human Estrogen-Related Receptor gamma (ERRg) (AID 2282977; active = hit-call score of the fitted dose curve at least 0.9, where 1 is the maximum;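 also: hits increase reporter signal over DMSO so potencies reflect activators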). To be noted: HepG2 Attagene TRANS reporter, ERRg transactivation. In a few lines:
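Induction of reporter transcripts through a chimeric NR-Gal4 protein is quantified in transfected human HepG2 liver cells after 24 h chemical exposure, using RT-PCR with capillary electrophoresis detection and DMSO as baseline.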

Assay [14] addresses Glucocorticoid receptor (Homo sapiens) (UniProt P04150). Put plainly: ATG_GR_TRANS: Attagene TRANS-FACTORIAL HepG2 Assay for human Glucocorticoid Receptor (GR) (AID 2282978; active = hit-call score of the fitted dose curve at least 0.9, where 1 is the maximum;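 also: activators score as hits since higher reporter transcript over DMSO is fitted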). To be noted: HepG2 Attagene TRANS GR reporter, mRNA transcription. In outline:
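Reporter transcript levels, detected by fluorescence after RT-PCR and capillary electrophoresis, served as the endpoint. HepG2 cells bearing transfected GAL4-UAS reporters responsive to NR-GAL4 chimeras were incubated with compound 24 h; DMSO defined baseline.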

Assay [15] in a line: ATG_PPRE_CIS: Attagene CIS-FACTORIAL HepG2 Assay for human Peroxisome Proliferator-activated Response Element (PPRE) (AID 2282958). To be noted: HepG2 PPRE cis-element reporter, Attagene transcription factor profiling; actives raise or lower the signal. In outline: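 In this cell-based multiplex, a PPRE cis element drives a reporter sequence in transiently transfected HepG2 cells. Following 24 h treatment, labeled cDNA amplicons are sized and quantified by capillary electrophoresis, with DMSO defining baseline.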

The nature of assay [16]: ATG_TCF_b_cat_CIS: Attagene CIS-FACTORIAL HepG2 Assay for human T-Cell-Factor with beta-catenin (TCF/b-cat) (AID 2282965). To be noted: HepG2 TCF/beta-catenin cis-reporter transcription, actives raise or lower the signal. In a few lines: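 Endogenous transcription factor activity is captured through cis-promoter reporter constructs transiently introduced into human HepG2 liver cells. Induced reporter mRNA is measured after 24 h and fitted bidirectionally relative to DMSO.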

Assay [17] can be described thus: ATG_GAL4_TRANS: Attagene TRANS-FACTORIAL HepG2 Assay for GAL4 (Internal Marker) (AID 2282976; active = hit-call score of the fitted dose curve at least 0.9, where 1 is the maximum). The conditions noted are these: HepG2 Attagene TRANS GAL4 internal marker reporter. In a few lines:
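First, HepG2 cells were transfected with reporter units under GAL4-UAS control. Next, they were treated with chemical for 24 h. Finally, RNA was reverse-transcribed, PCR-amplified, FAM-labelled and resolved by capillary electrophoresis, with induction scored against DMSO.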

The target of assay [18] is Transcription factor Sp1 (Homo sapiens) (UniProt P08047). Description: ATG_Sp1_CIS: Attagene CIS-FACTORIAL HepG2 Assay for human Specificity Protein 1 (Sp1) (AID 2282961). The conditions noted are these: HepG2 Sp1 cis-reporter transcription, actives raise or lower the signal. In a few lines: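 Cells: HepG2, transiently transfected with cis-regulated multiplexed reporters. Exposure: 24 h. Detection: reporter transcripts amplified, fluorescently labeled, restriction-digested and sized by capillary electrophoresis. Analysis: bidirectional fit relative to DMSO.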
Chain of Transcription factor Sp1 (Homo sapiens) (P08047 whole entry, looked up): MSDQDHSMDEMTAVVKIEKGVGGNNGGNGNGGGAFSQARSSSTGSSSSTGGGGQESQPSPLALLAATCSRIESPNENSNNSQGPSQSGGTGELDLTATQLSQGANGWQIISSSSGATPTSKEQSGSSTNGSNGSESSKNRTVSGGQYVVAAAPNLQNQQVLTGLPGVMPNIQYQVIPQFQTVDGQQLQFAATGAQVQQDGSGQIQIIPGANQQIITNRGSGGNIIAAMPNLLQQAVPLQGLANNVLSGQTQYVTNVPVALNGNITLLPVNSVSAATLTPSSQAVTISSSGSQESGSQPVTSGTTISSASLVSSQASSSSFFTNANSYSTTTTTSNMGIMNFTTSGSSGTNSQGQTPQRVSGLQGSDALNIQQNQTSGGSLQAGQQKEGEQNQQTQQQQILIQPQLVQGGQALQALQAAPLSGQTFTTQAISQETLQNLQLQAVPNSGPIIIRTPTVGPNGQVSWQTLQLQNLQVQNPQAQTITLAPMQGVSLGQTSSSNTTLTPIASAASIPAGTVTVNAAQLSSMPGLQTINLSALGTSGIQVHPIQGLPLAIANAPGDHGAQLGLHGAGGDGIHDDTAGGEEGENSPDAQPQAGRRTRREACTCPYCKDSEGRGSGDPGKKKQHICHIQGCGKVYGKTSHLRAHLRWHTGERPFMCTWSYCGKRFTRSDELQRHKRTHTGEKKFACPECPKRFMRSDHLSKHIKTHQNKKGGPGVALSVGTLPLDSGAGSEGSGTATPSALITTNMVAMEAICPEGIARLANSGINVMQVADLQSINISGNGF

Assay [19] addresses Nuclear receptor subfamily 1 group I member 3 (Homo sapiens) (UniProt Q14994). Description: ATG_CAR_TRANS: Attagene TRANS-FACTORIAL HepG2 Assay for human Constitutive Androstane Receptor (CAR) (AID 2282969; active = hit-call score of the fitted dose curve at least 0.9, where 1 is the maximum;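 also: activators raise reporter mRNA above DMSO so AC50 marks induction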). To be noted: HepG2 Attagene TRANS-FACTORIAL CAR reporter. In outline:
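Signal is reporter mRNA induction relative to DMSO, measured 24 h after dosing by RT-PCR with fluorescent primer extension and capillary electrophoresis. Human HepG2 liver cells carried transiently transfected chimeric NR-Gal4/GAL4-UAS reporter constructs.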

As usually defined, the AC50 is the concentration at which the activity in the assay is half-maximal.

Several values for one entry are separate records, joined by “and”; a condition that tells them apart may be missing. Equal entries are not always repeated. Records with an inconclusive call do not appear. A structure can be active in one record and inactive in another. Activity calls are given as the source filed them. The calls were made as follows, unless noted: active = hit-call score of the fitted dose curve at least 0.9, where 1 is the maximum; inactive = score below 0.9.

Chain of Signal transducer and activator of transcription 3 (Homo sapiens) (P40763 whole entry, looked up): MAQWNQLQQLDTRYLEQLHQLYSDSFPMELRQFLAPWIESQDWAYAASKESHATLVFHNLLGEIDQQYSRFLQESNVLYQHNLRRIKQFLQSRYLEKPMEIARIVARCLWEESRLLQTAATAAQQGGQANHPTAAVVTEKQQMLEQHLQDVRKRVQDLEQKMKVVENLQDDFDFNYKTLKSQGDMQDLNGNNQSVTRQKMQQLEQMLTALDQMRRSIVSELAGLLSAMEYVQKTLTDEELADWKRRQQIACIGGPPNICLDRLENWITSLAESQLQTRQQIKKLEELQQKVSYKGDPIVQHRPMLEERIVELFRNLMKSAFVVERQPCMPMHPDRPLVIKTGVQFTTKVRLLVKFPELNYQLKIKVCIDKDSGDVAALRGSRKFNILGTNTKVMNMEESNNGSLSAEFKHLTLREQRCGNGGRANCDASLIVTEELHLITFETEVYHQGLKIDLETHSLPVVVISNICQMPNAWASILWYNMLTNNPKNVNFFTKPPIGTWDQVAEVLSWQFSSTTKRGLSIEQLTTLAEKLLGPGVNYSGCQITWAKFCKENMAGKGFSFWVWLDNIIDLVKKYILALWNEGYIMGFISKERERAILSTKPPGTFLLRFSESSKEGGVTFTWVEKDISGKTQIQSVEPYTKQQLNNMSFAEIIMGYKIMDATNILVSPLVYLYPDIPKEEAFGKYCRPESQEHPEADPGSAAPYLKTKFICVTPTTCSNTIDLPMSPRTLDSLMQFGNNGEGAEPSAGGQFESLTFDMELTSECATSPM
Chain of Glucocorticoid receptor (Homo sapiens) (P04150 whole entry, looked up, the tested form may be a part): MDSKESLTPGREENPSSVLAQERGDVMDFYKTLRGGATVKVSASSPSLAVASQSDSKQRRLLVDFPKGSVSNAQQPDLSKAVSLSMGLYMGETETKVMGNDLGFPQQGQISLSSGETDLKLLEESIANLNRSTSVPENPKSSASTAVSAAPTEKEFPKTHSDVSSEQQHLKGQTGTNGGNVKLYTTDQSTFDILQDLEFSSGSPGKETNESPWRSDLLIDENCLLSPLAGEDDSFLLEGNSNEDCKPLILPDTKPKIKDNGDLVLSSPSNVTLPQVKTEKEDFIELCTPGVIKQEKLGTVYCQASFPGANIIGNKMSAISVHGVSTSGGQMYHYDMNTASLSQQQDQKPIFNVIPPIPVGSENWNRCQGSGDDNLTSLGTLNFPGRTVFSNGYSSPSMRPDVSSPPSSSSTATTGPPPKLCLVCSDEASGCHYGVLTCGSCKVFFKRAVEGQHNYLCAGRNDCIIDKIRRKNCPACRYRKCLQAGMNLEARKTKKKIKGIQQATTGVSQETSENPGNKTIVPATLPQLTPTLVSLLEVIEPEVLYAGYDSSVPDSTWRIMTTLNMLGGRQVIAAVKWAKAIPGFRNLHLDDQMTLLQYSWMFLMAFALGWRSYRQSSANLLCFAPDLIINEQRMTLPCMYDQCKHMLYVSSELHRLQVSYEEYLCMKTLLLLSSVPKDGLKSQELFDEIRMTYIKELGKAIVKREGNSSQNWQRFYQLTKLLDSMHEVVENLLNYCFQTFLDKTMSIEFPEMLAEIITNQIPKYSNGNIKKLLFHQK
Chain of X-box-binding protein 1 (Homo sapiens) (P17861 whole entry, looked up): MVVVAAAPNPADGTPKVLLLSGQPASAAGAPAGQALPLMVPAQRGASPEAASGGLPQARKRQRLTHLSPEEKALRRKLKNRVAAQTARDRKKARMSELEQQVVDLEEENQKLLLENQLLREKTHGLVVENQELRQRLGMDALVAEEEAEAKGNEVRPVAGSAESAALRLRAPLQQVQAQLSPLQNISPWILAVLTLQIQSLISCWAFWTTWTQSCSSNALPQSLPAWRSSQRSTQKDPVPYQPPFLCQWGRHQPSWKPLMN
Chain of Steroid hormone receptor ERR1 (Homo sapiens) (P11474 whole entry, looked up, the tested form may be a part): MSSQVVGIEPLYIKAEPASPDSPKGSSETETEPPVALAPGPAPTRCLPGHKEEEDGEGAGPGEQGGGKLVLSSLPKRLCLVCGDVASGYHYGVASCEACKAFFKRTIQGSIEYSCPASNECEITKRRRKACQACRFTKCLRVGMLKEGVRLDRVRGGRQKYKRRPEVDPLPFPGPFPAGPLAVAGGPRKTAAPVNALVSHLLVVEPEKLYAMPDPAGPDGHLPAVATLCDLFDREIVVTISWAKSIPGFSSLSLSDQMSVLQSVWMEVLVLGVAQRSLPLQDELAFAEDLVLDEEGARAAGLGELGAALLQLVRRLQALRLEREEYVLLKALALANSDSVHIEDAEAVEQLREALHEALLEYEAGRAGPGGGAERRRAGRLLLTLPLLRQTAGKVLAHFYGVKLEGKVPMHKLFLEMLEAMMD
Chain of Estrogen-related receptor gamma (Homo sapiens) (P62508 whole entry, looked up, the tested form may be a part): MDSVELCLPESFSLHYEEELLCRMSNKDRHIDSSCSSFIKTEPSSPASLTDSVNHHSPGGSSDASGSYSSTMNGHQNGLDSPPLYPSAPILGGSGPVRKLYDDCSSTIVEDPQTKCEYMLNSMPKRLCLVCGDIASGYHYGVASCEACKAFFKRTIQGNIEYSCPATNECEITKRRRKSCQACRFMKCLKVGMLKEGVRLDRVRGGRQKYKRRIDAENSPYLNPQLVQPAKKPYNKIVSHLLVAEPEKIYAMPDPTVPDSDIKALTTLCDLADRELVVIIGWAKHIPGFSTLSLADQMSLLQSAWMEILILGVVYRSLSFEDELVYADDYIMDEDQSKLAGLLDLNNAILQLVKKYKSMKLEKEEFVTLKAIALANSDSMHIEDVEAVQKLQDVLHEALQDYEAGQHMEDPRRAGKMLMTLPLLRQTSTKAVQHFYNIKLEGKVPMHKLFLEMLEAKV
Chain of Nuclear receptor subfamily 1 group I member 3 (Homo sapiens) (Q14994 whole entry, looked up, the tested form may be a part): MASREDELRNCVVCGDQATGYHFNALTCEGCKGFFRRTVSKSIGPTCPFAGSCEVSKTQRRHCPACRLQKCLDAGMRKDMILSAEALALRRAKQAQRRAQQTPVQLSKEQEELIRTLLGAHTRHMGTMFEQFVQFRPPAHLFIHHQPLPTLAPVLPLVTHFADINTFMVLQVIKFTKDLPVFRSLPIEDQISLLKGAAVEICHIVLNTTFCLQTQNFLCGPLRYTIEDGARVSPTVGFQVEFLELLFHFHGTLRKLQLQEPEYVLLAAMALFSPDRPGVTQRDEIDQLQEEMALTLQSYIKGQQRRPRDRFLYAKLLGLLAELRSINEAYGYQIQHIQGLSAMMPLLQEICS

Regarding `O=C(CC(=O)C(F)(F)C(F)(F)C(F)(F)F)c1cccs1`, the AC50 was 12.9 µM (active) and 12.8 µM (active) in assay [1]; 15.6 µM (active) in assay [2]; 16.2 µM (active) and 80.3 µM (active) in assay [4]; 81 µM (active) and 34.2 µM (active) in assay [7]; 11 µM (active) in assay [9]; 8.17 µM (active) and 32.9 µM (active) in assay [11]. The call in assay [2], in assay [3], in [5], in [6], in [8] and in assay [9] was inactive. Further, the result in assay [10], in [12], in assay [13] and in [14] was inactive.

Consider `CCCCCCCCCCCC(=O)O`, for which the result in assay [1], in assay [15], in assay [2], in assay [3], in [5] and in assay [6] was inactive. For the same compound, the call in assay [16], in assay [7], in assay [8], in assay [11], in [12] and in [17] was inactive. For the same compound, the AC50 in assay [4] was 52.7 µM (active) and 60 µM (active); in assay [11], 87 µM (active).

Regarding `CCN(CCC#N)c1ccccc1`, the AC50 in assay [1] is 39.6 µM (active). For the same compound, the outcome in assay [2], in assay [3], in assay [18], in [4], in [5] and in assay [6] was inactive. In addition, the call in [16], in assay [7], in assay [8], in assay [9], in assay [19] and in [11] was inactive. Moreover, the compound was classed as inactive in [12], in assay [17] and in [14].

On to `O=C1OC(=O)C(F)(F)C1(F)F`, for which the compound was called inactive in assay [1], in [15], in [2], in assay [3], in assay [4] and in [5]. Besides, the call in assay [6], in assay [16], in [7], in [8], in assay [9] and in [10] was inactive. For the same compound, the result in [11], in assay [12] and in assay [17] was inactive.
